# Data reported in PubChem BioAssay.
# Measured potencies and affinities stand elsewhere. Inconclusive results are not listed. The source made the active and inactive calls. The rule behind the calls is not given here.
# Columns and labels:
# [1] = IGROV1 ovarian cancer cell cytotoxicity, dose response, PAX8 inhibitor project, plate reader, dry powder samples (AID 743043);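 note: more negative means fewer viable cells or more cytotoxicity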
# [2] = IOSE-T80 ovarian epithelial cell cytotoxicity, dose response, cytotoxicity control for PAX8 inhibitor project, plate reader, dry powder samples (AID 743045);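 note: more negative values mean more cell killing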
structure (smiles),measurement,setting,value
O=C(N1CCCCC1)[C@@]1(CCS(=O)(=O)c2ccccc2)N=C(c2ccc(OCCCO)cc2)O[C@H]1c1ccccc1,outcome,[1],inactive
same,outcome,[2],inactive
